Test results reported in PubChem BioAssay (NCATS).
Values without a mark were called inactive. Inconclusive results are not listed. Entries that show only a call come without a potency. Active and inactive are the calls of the source. Unless noted, the call rests on the fitted dose curve; in most records, active means well fitted curve in the direction sought with a large enough effect; inconclusive means small, poorly fitted or top-dose-only effect, or another doubt; inactive means no such curve, though single readings can be large; an effect the other way counts as inactive or inconclusive.

How the values were obtained:
[1] = qHTS for differential inhibitors of proliferation of Plasmodium falciparum line 3D7 (AID 1876);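 further: parasite growth measured after three days of culture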
[2] = qHTS for differential inhibitors of proliferation of Plasmodium falciparum line D10 (AID 1877);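 further: parasites grown with compound for 72 h before DNA staining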
[3] = qHTS for differential inhibitors of proliferation of Plasmodium falciparum line Dd2 (AID 1882); settings: Potency: Plasmodium falciparum Dd2 proliferation inhibition; further: series mostly up to about 29 µM; nearly all actives have a fitted effect of over 65% in size
Outline: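 Dd2-infected erythrocytes (0.3% parasitemia, 2.5% hematocrit final) incubated with compound 72 h at 37 C, 5% CO2; lysed with saponin/Triton buffer containing SYBR Green I, incubated overnight in the dark, then read by fluorescence (485/535 nm). Normalized to 0.29 uM artemisinin and DMSO.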

[4] = qHTS for differential inhibitors of proliferation of Plasmodium falciparum line W2 (AID 1883); settings: Potency: Plasmodium falciparum W2 proliferation inhibition;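 further: potency means the concentration at half of the fitted maximal effect; parasites grown with compound for 72 h before lysis and staining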
[5] = qHTS for differential inhibitors of proliferation of Plasmodium falciparum line HB3 (AID 1886); settings: Potency: Plasmodium falciparum HB3 proliferation inhibition;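 further: parasites grown with compound for 72 h before SYBR Green readout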
[6] = biological target: Ferritin light chain (Equus caballus) (UniProt P02791); assay: qHTS Validation Assay for Identification of Novel General Anesthetics (AID 2323); further: series mostly up to about 77 µM
Outline: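 Competitive displacement of the profluorescent anesthetic 1-AMA (50% saturated, PBS) from 10 uM apoferritin, 10 min, room temperature. Activity is normalized 380/535 nm fluorescence; concentration-response fitted with a four-parameter Hill equation.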

[7] = biological target: ATP-dependent DNA helicase Q1 (Homo sapiens) (UniProt P46063); assay: qHTS Validation Assay for Inhibitors of RecQ-Like Dna Helicase 1 (RECQ1) (AID 2353)
Sequence of ATP-dependent DNA helicase Q1 (Homo sapiens) (P46063 whole entry, looked up): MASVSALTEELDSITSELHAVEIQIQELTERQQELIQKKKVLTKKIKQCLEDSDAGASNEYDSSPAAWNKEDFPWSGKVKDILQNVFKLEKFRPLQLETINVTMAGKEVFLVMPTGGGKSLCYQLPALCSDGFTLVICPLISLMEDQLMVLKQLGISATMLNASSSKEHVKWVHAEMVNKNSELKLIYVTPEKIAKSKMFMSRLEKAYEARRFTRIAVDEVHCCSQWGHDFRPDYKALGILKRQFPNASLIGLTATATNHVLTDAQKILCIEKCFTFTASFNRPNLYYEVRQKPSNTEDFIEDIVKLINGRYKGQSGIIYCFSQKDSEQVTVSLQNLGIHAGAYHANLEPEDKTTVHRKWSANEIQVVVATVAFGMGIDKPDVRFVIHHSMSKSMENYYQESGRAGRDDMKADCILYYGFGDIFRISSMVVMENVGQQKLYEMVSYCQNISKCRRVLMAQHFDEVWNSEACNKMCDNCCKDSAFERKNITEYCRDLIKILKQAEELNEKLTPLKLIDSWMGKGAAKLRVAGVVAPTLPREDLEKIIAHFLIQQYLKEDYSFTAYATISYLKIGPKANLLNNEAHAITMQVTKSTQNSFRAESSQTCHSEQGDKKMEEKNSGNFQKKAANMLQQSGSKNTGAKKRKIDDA
Outline: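 50 nM RECQ1T1 preincubated 15 min with compound in Tris pH 8.0 buffer with MgCl2, DTT, Tween-20 and 2.5 ug/ml poly(dI-dC); started with 200 nM TAMRA/BHQ-2 forked duplex and 2 mM ATP. Unwinding read as fluorescence (525/598 nm), two reads 2 h apart.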

[8] = biological target: RecQ-like DNA helicase BLM (Homo sapiens) (UniProt P54132); assay: qHTS Validation Assay for Inhibitors of Bloom's syndrome helicase (BLM) (AID 2364)
Sequence of RecQ-like DNA helicase BLM (Homo sapiens) (P54132 whole entry, looked up): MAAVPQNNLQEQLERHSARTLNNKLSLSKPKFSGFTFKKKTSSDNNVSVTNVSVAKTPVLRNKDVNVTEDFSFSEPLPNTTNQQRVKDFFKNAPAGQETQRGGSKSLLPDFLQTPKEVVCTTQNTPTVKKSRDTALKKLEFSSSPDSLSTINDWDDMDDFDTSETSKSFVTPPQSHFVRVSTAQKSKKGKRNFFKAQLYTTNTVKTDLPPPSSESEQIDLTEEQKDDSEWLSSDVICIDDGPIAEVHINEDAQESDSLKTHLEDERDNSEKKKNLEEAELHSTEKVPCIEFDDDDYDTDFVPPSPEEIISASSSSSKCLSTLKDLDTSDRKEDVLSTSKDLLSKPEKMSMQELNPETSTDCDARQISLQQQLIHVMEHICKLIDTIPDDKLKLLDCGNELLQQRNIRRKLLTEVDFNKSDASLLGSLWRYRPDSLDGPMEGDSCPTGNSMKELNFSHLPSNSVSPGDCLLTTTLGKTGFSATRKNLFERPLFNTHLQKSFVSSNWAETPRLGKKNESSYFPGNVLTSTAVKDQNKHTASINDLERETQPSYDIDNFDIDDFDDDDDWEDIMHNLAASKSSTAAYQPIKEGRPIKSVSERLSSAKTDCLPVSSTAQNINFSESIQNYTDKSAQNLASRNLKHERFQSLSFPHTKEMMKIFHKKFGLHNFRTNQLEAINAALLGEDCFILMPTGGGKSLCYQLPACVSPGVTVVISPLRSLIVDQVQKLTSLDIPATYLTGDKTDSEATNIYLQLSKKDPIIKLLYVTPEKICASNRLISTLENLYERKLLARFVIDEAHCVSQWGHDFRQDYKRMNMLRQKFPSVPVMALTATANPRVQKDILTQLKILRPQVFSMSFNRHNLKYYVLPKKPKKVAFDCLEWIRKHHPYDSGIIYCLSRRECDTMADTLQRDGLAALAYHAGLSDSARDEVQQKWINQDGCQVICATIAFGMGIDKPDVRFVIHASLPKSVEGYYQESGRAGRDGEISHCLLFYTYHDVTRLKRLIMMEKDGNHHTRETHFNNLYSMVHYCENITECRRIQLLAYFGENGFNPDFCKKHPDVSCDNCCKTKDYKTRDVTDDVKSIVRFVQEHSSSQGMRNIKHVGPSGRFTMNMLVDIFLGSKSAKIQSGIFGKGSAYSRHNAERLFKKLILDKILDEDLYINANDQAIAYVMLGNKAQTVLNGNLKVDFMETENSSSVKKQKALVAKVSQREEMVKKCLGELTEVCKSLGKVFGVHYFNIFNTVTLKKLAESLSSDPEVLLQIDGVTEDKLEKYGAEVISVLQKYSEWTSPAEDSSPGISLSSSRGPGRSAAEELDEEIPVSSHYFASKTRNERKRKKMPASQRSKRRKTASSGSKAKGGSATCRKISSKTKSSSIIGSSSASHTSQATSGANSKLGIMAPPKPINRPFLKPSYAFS
Outline: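 Forked 20-bp duplex substrate (200 nM, TAMRA/BHQ-2) plus 2 mM ATP added after 15 min compound preincubation with 50 nM enzyme, pH 8.0, poly(dI-dC) 2.5 ug/ml. Strand separation followed by fluorescence (525/598 nm) over 2 h, normalized to enzyme-free and DMSO controls.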

[9] = Validation screen for small molecules that induce DNA re-replication in MCF 10A normal breast cells (AID 463097); further: nearly all actives have a fitted effect of over 60% in size
Outline: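 Read-out is Hoechst total nuclear intensity by fluorescence scanning imager, flagging increased high-DNA-content nuclei. Compounds were incubated with MCF 10A cells for 48 hr (37 C, 5% CO2) before 40 min staining.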

[10] = Quantitative high throughput screen for delayed death inhibitors of the malarial parasite plastid, 96 hour incubation (AID 488745);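 further: luciferase-expressing P. falciparum in erythrocytes at 2% hematocrit and 0.1% parasitemia; series mostly up to about 29 µM; nearly all actives have a fitted effect of over 70% in size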
Outline: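 Infected erythrocytes were added to compound in Albumax-supplemented RPMI 1640 at 0.1% parasitemia and 2% hematocrit (final), incubated 96 h at 37 C under 5% CO2, then luciferase reagent was added and luminescence measured.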

[11] = Quantitative high throughput screen for delayed death inhibitors of the malarial parasite plastid, 48 hour incubation (AID 488752); further: nearly all actives have a fitted effect of over 65% in size
Outline: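 Readout is firefly luciferase luminescence from a reporter integrated into the parasite genome, with lower signal taken as inhibited growth. Infected red cells (0.1% parasitemia, 2% hematocrit final) are cultured with compound for one 48 h cycle at 37 C.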

[12] = biological target: M-phase phosphoprotein 8 (Homo sapiens) (UniProt Q99549); assay: qHTS Validation Assay for Inhibitors for MPP8 Chromodomain Interactions with Methylated Histone Tails (AID 488949);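 further: AlphaScreen signal from MPP8 chromodomain bound to biotinylated H3K9me3 peptide; top concentration of the series differs between compounds; nearly all actives have a fitted effect of over 55% in size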
Sequence of M-phase phosphoprotein 8 (Homo sapiens) (Q99549 whole entry, looked up): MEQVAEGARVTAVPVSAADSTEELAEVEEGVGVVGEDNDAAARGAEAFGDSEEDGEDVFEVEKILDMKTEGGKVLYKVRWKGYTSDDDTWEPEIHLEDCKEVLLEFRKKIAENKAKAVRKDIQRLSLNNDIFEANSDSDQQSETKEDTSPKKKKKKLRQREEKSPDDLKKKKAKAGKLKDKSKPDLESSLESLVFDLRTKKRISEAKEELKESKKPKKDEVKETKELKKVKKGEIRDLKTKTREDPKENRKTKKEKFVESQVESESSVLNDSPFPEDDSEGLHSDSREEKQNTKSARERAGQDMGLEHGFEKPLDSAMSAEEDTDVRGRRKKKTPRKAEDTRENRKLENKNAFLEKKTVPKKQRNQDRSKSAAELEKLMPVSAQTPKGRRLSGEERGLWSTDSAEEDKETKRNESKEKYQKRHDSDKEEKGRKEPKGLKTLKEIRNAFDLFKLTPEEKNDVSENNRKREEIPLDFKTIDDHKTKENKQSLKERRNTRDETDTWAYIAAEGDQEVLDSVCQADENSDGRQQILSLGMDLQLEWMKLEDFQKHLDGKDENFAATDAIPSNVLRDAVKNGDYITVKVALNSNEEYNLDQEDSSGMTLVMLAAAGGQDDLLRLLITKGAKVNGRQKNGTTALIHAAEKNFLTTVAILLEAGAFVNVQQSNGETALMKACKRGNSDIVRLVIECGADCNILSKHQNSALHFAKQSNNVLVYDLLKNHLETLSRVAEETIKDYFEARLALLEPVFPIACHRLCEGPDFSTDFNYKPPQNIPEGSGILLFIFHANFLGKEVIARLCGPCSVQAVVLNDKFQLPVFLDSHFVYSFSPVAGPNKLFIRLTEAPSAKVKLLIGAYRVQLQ
Outline: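 AlphaScreen proximity signal from streptavidin donor and Ni-chelate acceptor beads (10 ug/mL each) reported binding of MPP8 to trimethyl-K9 H3(1-18) peptide, both at 50 nM. The complex formed 30 min before a 30 min compound exposure at room temperature, in PBS pH 7.4.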

[13] = biological target: Transient receptor potential cation channel subfamily V member 1 (Homo sapiens) (UniProt Q8NER1); assay: HTS Assay for Compounds that Act as Enhancers of the Vanilloid Receptor 1 (AID 488979)
Sequence of Transient receptor potential cation channel subfamily V member 1 (Homo sapiens) (Q8NER1 whole entry, looked up): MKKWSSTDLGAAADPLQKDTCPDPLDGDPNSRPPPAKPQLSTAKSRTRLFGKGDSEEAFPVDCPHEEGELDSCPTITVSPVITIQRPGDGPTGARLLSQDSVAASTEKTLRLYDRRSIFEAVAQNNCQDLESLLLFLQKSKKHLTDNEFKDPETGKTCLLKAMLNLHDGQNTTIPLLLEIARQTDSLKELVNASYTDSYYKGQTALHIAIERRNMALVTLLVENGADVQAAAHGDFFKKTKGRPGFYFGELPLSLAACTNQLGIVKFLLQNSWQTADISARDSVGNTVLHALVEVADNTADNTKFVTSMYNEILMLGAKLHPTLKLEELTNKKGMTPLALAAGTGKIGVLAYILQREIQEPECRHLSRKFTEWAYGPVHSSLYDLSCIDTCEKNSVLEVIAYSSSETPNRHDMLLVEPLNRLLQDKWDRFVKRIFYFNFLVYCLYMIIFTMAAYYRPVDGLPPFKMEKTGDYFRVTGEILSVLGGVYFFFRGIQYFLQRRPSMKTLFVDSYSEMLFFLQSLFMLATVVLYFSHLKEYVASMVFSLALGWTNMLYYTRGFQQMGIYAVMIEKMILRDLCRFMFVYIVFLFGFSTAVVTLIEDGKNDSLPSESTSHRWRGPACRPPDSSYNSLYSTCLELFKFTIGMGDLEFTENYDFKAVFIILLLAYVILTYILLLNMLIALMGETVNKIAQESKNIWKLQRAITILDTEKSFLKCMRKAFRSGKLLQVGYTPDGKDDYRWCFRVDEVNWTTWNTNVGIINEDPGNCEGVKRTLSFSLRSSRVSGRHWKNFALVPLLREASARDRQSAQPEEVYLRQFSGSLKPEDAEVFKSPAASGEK
Outline: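 Calcium influx kinetics via Fluo-8 (480/520 nm) in TRPV1-expressing cells, 2000/well cultured overnight at 35.5C. Compound-alone read 3 min (agonist phase), followed by EC20 capsaicin challenge for 2 min (enhancer phase).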

[14] = biological target: Thyrotropin receptor (Homo sapiens) (UniProt P16473); assay: qHTS Assay for Antagonists of the Thyroid Stimulating Hormone Receptor (AID 488980); further: series mostly up to about 58 µM
Outline: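 Inhibition of cAMP raised by EC80 TSH (4 nM final) was read by HTRF, with lysate cAMP competing against cAMP-d2 for cryptate antibody after 30 min at room temperature. The cells were transfected HEK293 held in phosphodiesterase inhibitor RO 20-1724 at 70 uM.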

[15] = biological target: Thyrotropin-releasing hormone receptor (Homo sapiens) (UniProt P34981); assay: qHTS for Small Molecule Agonists and Allosteric Enhancers of Human TRH Receptor: Validation Screen for Agonists (AID 493127;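 active means calcium activation more than 3 SD above the typical response in the agonist read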;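 further: intracellular calcium rise by fluo-8 fluorescence before TRH EC20 addition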); settings: TRH receptor agonist cell assay; at 2 µM; active compounds read high
Sequence of Thyrotropin-releasing hormone receptor (Homo sapiens) (P34981 whole entry, looked up): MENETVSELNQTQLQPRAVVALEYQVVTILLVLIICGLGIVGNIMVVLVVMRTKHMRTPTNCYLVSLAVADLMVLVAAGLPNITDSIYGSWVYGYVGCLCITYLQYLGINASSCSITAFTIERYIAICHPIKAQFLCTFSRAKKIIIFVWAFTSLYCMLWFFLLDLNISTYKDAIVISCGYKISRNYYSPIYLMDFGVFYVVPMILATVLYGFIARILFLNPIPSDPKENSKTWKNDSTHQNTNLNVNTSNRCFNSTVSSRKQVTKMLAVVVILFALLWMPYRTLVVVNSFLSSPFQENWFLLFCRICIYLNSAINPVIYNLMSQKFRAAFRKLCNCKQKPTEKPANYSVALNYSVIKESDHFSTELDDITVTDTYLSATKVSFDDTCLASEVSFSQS
Outline: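 Cells 2000/well, 10% FCS, 18 h 33.5C/5% CO2 → fluo-8 Ca dye, RT 30 min–1.5 h → FDSS baseline 10 × 1 s → compound added → 230 cycles (1 s/cycle) agonist mode. TRH controls.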

[16] = biological target: Galactokinase (Homo sapiens) (UniProt P51570); assay: qHTS Validation Assay for Inhibitors of Human Galactokinase (GALK) (AID 493189)
Sequence of Galactokinase (Homo sapiens) (P51570 whole entry, looked up): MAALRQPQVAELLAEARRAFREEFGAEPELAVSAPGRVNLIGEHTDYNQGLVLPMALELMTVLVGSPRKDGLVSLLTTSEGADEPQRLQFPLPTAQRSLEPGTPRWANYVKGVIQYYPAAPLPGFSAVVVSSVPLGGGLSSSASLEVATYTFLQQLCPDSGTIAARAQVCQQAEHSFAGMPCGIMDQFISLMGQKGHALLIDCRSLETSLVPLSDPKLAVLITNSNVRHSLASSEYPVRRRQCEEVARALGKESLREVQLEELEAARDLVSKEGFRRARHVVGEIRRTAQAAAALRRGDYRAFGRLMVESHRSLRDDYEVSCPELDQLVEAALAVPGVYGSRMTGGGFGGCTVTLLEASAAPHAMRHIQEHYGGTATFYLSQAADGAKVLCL
Outline: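 Inhibition was measured as remaining ATP, detected by luciferase luminescence after a 1 h room-temperature reaction. Final conditions: 5 nM GALK, 100 uM galactose, 35 uM ATP, pH 8.0 HEPES buffer.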

[17] = Validation screen for small molecules that induce DNA re-replication in SW480 colon adenocarcinoma cells (AID 504364)
Outline: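 250 cells/well; compound pinned in; 48 hr, 37 C, 5% CO2; Hoechst added, 40 min; nuclear fluorescence imaged, 405 ex / 500-530 em; re-replication scored as increase in high-intensity nuclei.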

[18] = biological target: DNA dC->dU-editing enzyme APOBEC-3G (Homo sapiens) (UniProt Q9HC16); assay: qHTS for inhibitors of Vif-A3G interactions: Validation (AID 588379)
Sequence of DNA dC->dU-editing enzyme APOBEC-3G (Homo sapiens) (Q9HC16 whole entry, looked up): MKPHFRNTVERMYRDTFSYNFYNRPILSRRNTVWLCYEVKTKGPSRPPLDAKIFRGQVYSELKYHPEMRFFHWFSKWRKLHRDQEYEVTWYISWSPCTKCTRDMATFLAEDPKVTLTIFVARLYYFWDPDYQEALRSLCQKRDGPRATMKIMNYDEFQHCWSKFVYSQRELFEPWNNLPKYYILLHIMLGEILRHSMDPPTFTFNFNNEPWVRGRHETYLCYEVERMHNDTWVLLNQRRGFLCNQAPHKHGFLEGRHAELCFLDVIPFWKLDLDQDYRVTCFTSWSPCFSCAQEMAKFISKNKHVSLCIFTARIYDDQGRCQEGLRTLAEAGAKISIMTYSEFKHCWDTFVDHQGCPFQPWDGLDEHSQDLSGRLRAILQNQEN
Outline: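 HeLa cells stably expressing Vif and A3G-eYFP, 700 cells/well, incubated overnight at 37 deg C, then exposed to compound overnight at 37 deg C. Inhibition of Vif-mediated degradation read as increased yellow fluorescence (Ex 488/Em 500-530) by laser-scanning cytometry.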

[19] = tested on: Zika virus NS2B-NS3 protease; assay: Primary screen GU AMC qHTS for Zika virus inhibitors (AID 1347154); further: nearly all actives have a fitted effect of over 70% in size
Outline: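 Fluorogenic AMC-substrate cleavage by noncovalent NS2B-NS3 protease complex (25 nM, pH 8.0 Tris buffer with Tween 20) followed for 15 minutes at room temperature (~20% conversion). Percent inhibition from ex340/em450 signal change, fitted by 4-parameter Hill equation.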

[20] = Primary qHTS for small molecule stabilizers of the endoplasmic reticulum resident proteome: Secreted ER Calcium Modulated Protein (SERCaMP) assay (AID 1508630)
Outline: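 GLuc-SERCaMP-expressing SH-SY5Y cells, pretreated 16 h with compound, are challenged with thapsigargin to empty ER calcium stores; after 4 h, coelenterazine is added directly to the medium and luminescence is imaged.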

## O=C(OCCN1CCCCC1)c1c[nH]c2ccccc12
[1]
  Potency: inactive
[2]
  Potency: inactive
[3]
  Potency: inactive
[4]
  Potency: 8.91 µM (active)
[5]
  Potency: inactive
[6]
  outcome: inactive
[7]
  Potency: inactive
[8]
  Potency: inactive
[9]
  Potency: inactive
[10]
  Potency: inactive
[11]
  Potency: inactive
[12]
  Potency: inactive
[13]
  outcome: inactive
[14]
  outcome: inactive
[15]
  activation: 1.38%
[16]
  outcome: inactive
[17]
  outcome: inactive
[18]
  Potency: inactive
[19]
  Potency: inactive
[20]
  Potency: inactive
